# Compound activity (PubChem BioAssay)
# The list is not random: actives were taken first. Their share in the collection is about 32%.
# PostGolgi yeast: growth inhibition of a yeast mutant, post-Golgi transport screen; post-Golgi transport phenotypic cell assay; inhibition, % at 10 µM; actives 0.9% (n = 98,000); AID 739;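 further: yeast cells grown in 1536-well plates; yeast grown about 18 h at 30C before absorbance read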
# CYP2C19 inhib: blocks human cytochrome P450 2C19 | P33261 | CYP2C19 Supersomes, luciferin-H EGE luminescence, 30 min | inhibition, % at 5 µM | actives 21% (n = 96,000) | AID 778;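 active means CYP2C19 inhibition above a set limit at 5 µM in the primary screen, cut at about 50% in these data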;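 further: plate controls were negative control wells for no effect and 2.5 mM tranylcypromine positive control for full effect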
# Target sequence (P33261 whole entry, looked up): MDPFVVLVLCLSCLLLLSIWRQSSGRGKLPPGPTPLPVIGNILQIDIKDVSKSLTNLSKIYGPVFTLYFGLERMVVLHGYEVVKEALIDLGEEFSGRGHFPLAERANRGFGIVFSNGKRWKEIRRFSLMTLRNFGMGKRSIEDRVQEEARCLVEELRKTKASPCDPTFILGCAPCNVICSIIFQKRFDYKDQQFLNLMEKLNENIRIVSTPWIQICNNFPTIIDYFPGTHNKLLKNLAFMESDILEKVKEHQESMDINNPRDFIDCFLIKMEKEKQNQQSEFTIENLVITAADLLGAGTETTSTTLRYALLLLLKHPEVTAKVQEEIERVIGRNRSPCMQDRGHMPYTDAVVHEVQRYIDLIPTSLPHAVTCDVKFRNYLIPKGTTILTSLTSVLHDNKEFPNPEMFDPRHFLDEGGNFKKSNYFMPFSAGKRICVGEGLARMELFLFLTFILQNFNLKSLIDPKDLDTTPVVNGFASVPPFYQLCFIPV
# CYP2C19 act: cytochrome P450 2C19 (human) activation; recombinant CYP2C19, luciferin-H EGE luminescence; stronger effect = higher value; 0 = fully inhibited enzyme, 1 = untreated enzyme; activation factor at 5 µM; 96,000 tested, under 10 active; AID 1025;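 active means activation factor of at least 2 at 5 µM in the primary screen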;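 further: 0 = wells with 2.5 mM tranylcypromine and 1 = vehicle-only wells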
# CYP2C9 inhib: inhibitors of human CYP2C9 | P11712 | CYP2C9 Supersomes, luciferin-H conversion, luminescence | inhibition, % at 5 µM | actives 20% (n = 96,000);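 active means blocking of liver enzyme CYP2C9 beyond about 50% at 5 µM, limit read from the data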
# CYP2C9 act: increases human cytochrome P450 2C9 activity | P11712 | recombinant CYP2C9, luciferin-H conversion, luminescence; stronger effect = higher value; factor 1 = untreated enzyme, 0 = blocked | activation factor at 5 µM | actives 1.4% (n = 96,000) | AID 1024;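 active means activation factor of 2 or more for CYP2C9 at a 5 µM dose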;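 further: 0 = sulfaphenazole-blocked wells and 1 = vehicle-only wells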
# PostGolgi ctrl: growth of the yeast control strain, post-Golgi counter-screen; efflux-deficient yeast background strain, growth absorbance A615, 16 h; inhibition, % at 10 µM; actives 5% (n = 98,000)
# Active calls of the source: *; / = no result given. Unless noted, no stated cut-off is given here; in the data, active means inhibition above about 30%; inactive means the rest.
SMILES,PostGolgi yeast,CYP2C19 inhib,CYP2C19 act,CYP2C9 inhib,CYP2C9 act,PostGolgi ctrl
COc1ccc(Cl)cc1N1C(=O)[C@@H]2C(c3cccc(OC)c3OC)=NO[C@@H]2C1=O,6,12,0.9,18,0.8,-1
CCN(c1ccc(NC(=O)COC(=O)CCC(=O)c2ccc(F)cc2)cc1)C(C)C,5,63*,0.4,23,0.8,-5
COc1cc2c(cc1NC(=O)CSc1nnc(COc3ccc(Cl)cc3)n1C)oc1ccccc12,2,23,0.8,42,0.6,35*
O=C(c1ccccc1Nc1ccc(SC(F)F)cc1)N1CCCCCC1,4,84*,0.2,60*,0.4,25
CC(=O)Oc1ccc(-c2cccc(C(=O)Oc3ccccc3)c2)cc1,1,-8,1.1,-13,1.1,-4
COc1ccc(S(=O)(=O)NCCC(=O)NC(C)c2ccccc2)cc1 (stereo unspecified),-2,2,1,-94,1.9,1
CS(=O)(=O)N(CCc1ccccc1)CC(=O)Nc1ccc2c(c1)OCO2,1,15,0.8,36,0.6,6
CC(C)C(c1nnnn1CCc1ccccc1)N1CCOCC1 (stereo unspecified),11,32,0.7,16,0.8,-4
Cc1cccc(C)c1Nc1nnc(SCC(=O)NCc2ccco2)s1,-6,70*,0.3,20,0.8,-1
COC(=O)Nc1sc(C(=O)N(C)C)c(C)c1C(=O)OC,7,8,0.9,-3,1,8
O=C(O)c1cc(C2CC2)nn1-c1ccccc1,-5,-6,1.1,-13,1.1,9
COc1ccc(-n2c(-c3ccc(F)cc3)cnc2SCC(=O)NCc2ccco2)cc1,-1,92*,0.1,94*,0.1,23
NNC(=O)c1cccc(COc2cccc(Br)c2)c1,-8,98*,0,68*,0.3,1
CC(=O)N(CCC(Cc1ccccc1)c1ccc2c(c1)OCO2)Cc1ccccc1F (stereo unspecified),-10,88*,0.1,96*,0,36*
CS(=O)(=O)NCCSCc1ccco1,-5,6,0.9,15,0.9,12
Cc1nc2ncnn2c(C)c1CCC(=O)N1CCOCC1,2,-14,1.1,-2,1,-12
O=C(Nc1ccccc1N1CCCC1)c1ccc2c(c1)OCO2,-5,71*,0.3,53*,0.5,5
Cc1ccn2cc(-c3ccc(S(=O)(=O)N4CCOCC4)cc3)nc2c1,/,6,0.9,15,0.8,/
C=CC[n+]1c(-c2ccc(OCC)cc2)csc1NNC(=O)Nc1ccccc1,-10,6,0.9,13,0.9,18
COC(=O)c1ccc2nc(C(F)(F)F)[nH]c2c1,1,34,0.7,45,0.6,5
Cc1ccccc1OCC(=O)N(Cc1nc(-c2ccccc2)no1)C(C)C,-5,57*,0.4,40,0.6,22
Cc1cc(C)n2c(SCC(=O)N3CCN(S(=O)(=O)c4ccc(Cl)cc4)CC3)nnc2n1,2,33,0.7,-6,1.1,-2
O=c1cc(CSc2ccc(Cl)cc2)nc(N2CCCCC2)[nH]1,5,5,1,34,0.7,13
CCCC(c1nnnn1Cc1ccco1)N1CCN(C(=O)c2ccco2)CC1 (stereo unspecified),0,30,0.7,19,0.8,-10
CCCCCCOC(=O)c1ccc(NC(=O)c2cc(OC)c(OC)c(OC)c2Br)cc1,-6,44,0.6,64*,0.4,14
SMILES,PostGolgi yeast,CYP2C19 inhib,CYP2C19 act,CYP2C9 inhib,CYP2C9 act,PostGolgi ctrl
O=C(O)c1cc(Cl)c2ccccc2c1O,11,20,0.8,79*,0.2,9
COc1ccccc1OCC(=O)NC1CCCCCC1,3,43,0.6,-5,1,18
N#Cc1c(/N=C/c2cccs2)sc2c1CCCCC2,-8,70*,0.3,94*,0.1,4
Cc1cc(N2CCC(C)CC2)n2ncc(-c3ccccc3)c2n1,-2,37,0.6,70*,0.3,9
CC(C)CCNC(=O)NC(=O)COc1ccccc1C#N,-4,75*,0.3,48,0.5,9
N/C(CN1CCCC1=O)=N\OC(=O)c1ccccc1Cl,-4,-2,1,-5,1.1,1
CCOC(=O)c1[nH]c2ccc(F)cc2c1NC(=O)CN1CCc2cc(OC)c(OC)cc2C1,2,68*,0.3,81*,0.2,7
COc1ccccc1NC(=O)COc1ccc(/C=N/n2cnnc2)cc1OC,-3,56*,0.4,72*,0.3,16
CCOC(=O)C1=C(CSc2nc(-c3ccccc3)ccc2C#N)OC(N)=C(C#N)C1c1cccnc1 (stereo unspecified),61*,92*,0.1,94*,0.1,5
Cn1c(=O)n(CCCOc2ccc(Cl)cc2)c2ccccc21,5,76*,0.2,12,0.9,49*
CCc1ccc(C(=O)NCC2COc3ccccc3O2)o1 (stereo unspecified),1,92*,0.1,58*,0.4,5
CN(c1ccc(C(=O)Nc2ccc3c(c2)OCCO3)cc1)S(C)(=O)=O,6,38,0.6,34,0.7,2
COc1ccc(CCNC(=O)CSc2nc(C)nc3c2c(=O)n(C)c(=O)n3C)cc1OC,/,-12,1.1,-11,1.1,/
CCOC(=O)C1CCN(C(=O)COc2cccc(C)c2)CC1,0,81*,0.2,20,0.8,4
CCOC(=O)CNC(=O)CSc1nnc(-c2cccc(C)c2)n1-c1ccc(OC)cc1,1,69*,0.3,31,0.7,3
O=C(CSc1nnc(-c2cccs2)n1-c1ccccc1)Nc1ccccc1,3,4,1,9,0.9,-5
CCOC(=O)/C=C1\SCC(=O)N1CC(=O)NC1CCCCC1,8,67*,0.3,3,1,0
CCOC(=O)CCn1c(=O)c2c(nc(Br)n2Cc2ccccc2)n(C)c1=O,7,60*,0.4,41,0.6,-1
CCC(C)c1ccc(OCCn2cc(/C=N/NC(=O)CSc3nnc(C)s3)c3ccccc32)cc1 (stereo unspecified),-8,12,0.9,16,0.8,4
CC(C)NC(=O)CSc1nnc(-c2ccncc2)n1-c1ccccc1,1,92*,0.1,58*,0.4,14
CCOC(=O)C1=C(C)NC(=O)NC1c1cc2c(cc1Br)OCO2 (stereo unspecified),-1,/,/,/,/,14
Cc1[nH]c2ccc(-c3nnc(SCC(=O)N4CCCc5ccccc54)o3)cc2c1C,-2,12,0.9,22,0.8,30
Cc1ccc(N(CC(=O)NCc2ccc(F)cc2)S(=O)(=O)c2cccs2)cc1,14,99*,0,63*,0.4,4
